Data as given in PubChem BioAssay AID1456 (Vanderbilt High Throughput Screening Facility, 2008).
The campaign covered roughly 190,000 compounds. About 4,100 (2.2%) were called active. The sample holds actives, similar compounds and a random draw of the others, so the mix is not that of the screen.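 The calls were made as follows: active = thallium flux slope and its plate-corrected score both differing from the plate sample mean at a set confidence after two filtering rounds, in either direction; inactive = the rest.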

target: Solute carrier family 12 member 5 (Homo sapiens) (UniProt Q9H2X9); assay: KCC2 cotransporter modulators, thallium flux, primary screen, cell-based, HEK293 KCC2, FluoZin-2 fluorescence, MLSMR (AID 1456); conditions: KCC2 cells, thallium flux FluoZin-2 fluorescence; at 10 µM;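 also: slope of fluorescence scaled to starting intensity during 10 to 20 s after thallium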
Sequence (Q9H2X9 whole entry, looked up): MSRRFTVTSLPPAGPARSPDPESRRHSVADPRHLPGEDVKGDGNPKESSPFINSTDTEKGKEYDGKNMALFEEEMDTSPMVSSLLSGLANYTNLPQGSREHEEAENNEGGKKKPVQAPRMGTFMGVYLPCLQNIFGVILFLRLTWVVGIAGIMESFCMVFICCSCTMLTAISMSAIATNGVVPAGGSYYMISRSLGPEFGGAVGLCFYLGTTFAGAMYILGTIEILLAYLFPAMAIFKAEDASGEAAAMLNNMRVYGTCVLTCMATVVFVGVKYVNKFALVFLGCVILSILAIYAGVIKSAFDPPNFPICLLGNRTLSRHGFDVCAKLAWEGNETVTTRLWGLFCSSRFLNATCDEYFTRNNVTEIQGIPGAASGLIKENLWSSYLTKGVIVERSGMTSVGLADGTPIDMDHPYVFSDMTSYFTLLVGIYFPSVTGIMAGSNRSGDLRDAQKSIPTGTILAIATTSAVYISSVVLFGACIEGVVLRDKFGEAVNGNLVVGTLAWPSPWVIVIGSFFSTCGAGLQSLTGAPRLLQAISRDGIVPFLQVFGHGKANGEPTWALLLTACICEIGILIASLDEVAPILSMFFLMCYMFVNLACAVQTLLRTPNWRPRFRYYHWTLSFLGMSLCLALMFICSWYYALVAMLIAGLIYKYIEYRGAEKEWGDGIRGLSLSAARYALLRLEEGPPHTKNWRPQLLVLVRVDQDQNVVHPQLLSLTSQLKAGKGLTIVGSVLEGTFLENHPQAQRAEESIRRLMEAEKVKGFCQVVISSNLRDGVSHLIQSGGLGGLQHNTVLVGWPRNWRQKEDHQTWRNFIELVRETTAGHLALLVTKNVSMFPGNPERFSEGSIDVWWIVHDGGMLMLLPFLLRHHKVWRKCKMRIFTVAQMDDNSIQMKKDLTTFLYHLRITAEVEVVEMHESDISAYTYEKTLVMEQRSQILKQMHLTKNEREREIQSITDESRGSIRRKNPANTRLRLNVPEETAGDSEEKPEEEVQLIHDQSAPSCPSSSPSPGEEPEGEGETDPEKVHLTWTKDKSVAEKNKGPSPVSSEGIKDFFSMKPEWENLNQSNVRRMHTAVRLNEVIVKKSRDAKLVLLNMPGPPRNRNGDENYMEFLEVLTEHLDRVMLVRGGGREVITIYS

B-score of Tl+ flux slope (higher = more flux/activation; lower = inhibition), active:
COc1ccc(C2/C=C\CN(S(=O)(=O)c3cccs3)CC(=O)N2Cc2ccc(F)cc2)cc1 (stereo not drawn) -3.16
Cn1c(C(=O)NCCc2ccsc2)cc2c(=O)n(C)c3ccccc3c21 -3.14
O=C(CN(c1cccc(Cl)c1)S(=O)(=O)c1ccccc1)NN=C1CCCC1 3.73
CCCCSc1[nH]c(=O)c(C(=O)OCC)cc1C#N 13
O=C(NNc1ccccc1Cl)C(O)(c1cccc(C(F)(F)F)c1)c1cccc(C(F)(F)F)c1 14.9
CCOc1ccc(NC(=O)CN(C)CC(=O)Nc2cccc(Cl)c2C)cc1OCC -5.58
N#Cc1nc(Cc2cccc3ccccc23)oc1NCc1ccc2c(c1)OCO2 -5.13
O=c1c2ccccc2[nH]c(=S)n1CCN1CCC(=C(c2ccc(F)cc2)c2ccc(F)cc2)CC1 8.36
Cc1ccccc1-c1n[nH]c(=S)n1/N=C/c1ccc(-c2ccccc2Br)o1 5.28
COc1cc(OC)cc(C(=O)NCCSCc2ccco2)c1 2.23
CNC(=O)/C(=C\C=C\c1ccccc1)NC(=O)c1ccc([N+](=O)[O-])cc1 -6.01
CCc1ccc(Nc2nnc(SCC(=O)c3ccc4c(c3)NC(=O)CO4)s2)cc1 -5.32
CCCCCC(=O)NC(=S)NNC(=O)c1ccc([N+](=O)[O-])cc1 11.7

B-score of Tl+ flux slope (higher = more flux/activation; lower = inhibition), inactive:
COc1ccc(C(=O)N/N=C2\CCS(=O)(=O)c3ccc(F)cc32)cc1OC 0.15
CCN(CCNC(=O)C1=C(C)C(=O)OC12CCC(C)CC2)c1ccccc1 (stereo not drawn) 0.78
Cc1ccc(Oc2cnn(-c3ccccc3)c(=O)c2Br)cc1 -2.71
c1ccc2[nH]c(-c3nc4ccccc4[nH]3)nc2c1 0.179
CC(C)N1CCC(=NNc2ccc([N+](=O)[O-])cc2S(=O)(=O)N2CCOCC2)CC1 0.0282
O=C(O)c1ccc(/C=N/Nc2nc(N3CCCCC3)nc(N3CCCCC3)n2)cc1 -1.4
N#CCc1ccc(OC(=O)c2cccnc2)cc1 0.815
Cc1ccc(S(=O)(=O)NC2(C(F)(F)F)NC(=O)N(CCc3ccccc3)C2=O)cc1 (stereo not drawn) -0.615
Cc1ccc(S(=O)(=O)N2CCN(C(=O)COC(=O)c3c(C)noc3C)CC2)c(C)c1 0.177
COc1ccc(-n2cnnc2SCC(=O)Nc2cccc([N+](=O)[O-])c2)cc1 0.774
O=C(O)c1ccc(NC(=O)c2cn(-c3ccccc3)nc2-c2ccc(Cl)cc2)cc1 -0.953
COc1ccc(Cl)cc1C(=O)NNC(=O)c1nc2nc(C)cc(C)n2n1 -1.53
Cc1ccc(/C=N/NC(=O)CN2CCN(Cc3ccccc3)CC2)s1 0.187
Cc1ccc(C)c(SCc2nc3sc(C(=O)O)c(C)c3c(=O)[nH]2)c1 0.00809
Nc1c(C(=O)NCc2ccccc2)nnn1Cc1cccc(Cl)c1 -1.02
CC(=O)NC(=S)Nc1ccc(NC(=S)NC(=O)c2ccc([N+](=O)[O-])cc2)cc1 0.484
O=S(=O)(Nc1n[nH]c(C(F)(F)F)n1)c1ccccc1 -2.65
COc1cc2c(cc1/C=C1/NC(=O)N(c3ccccc3)C1=O)OCO2 0.747
C/C(Cc1ccccc1)=N\NC(=O)CNC(=O)c1ccc2c(c1)OCCO2 0.0985
O=C(COc1ccccc1)N1CCN=C1SCc1cccc(F)c1 0.197
Cc1cccc(C(=O)OCC(=O)NCC(C)C)c1O -0.558
COC(=O)Cn1c(O)c(N=NC(=O)OC)c2ccccc21 1.85
COC(=O)c1cc2c(N)c(C(=O)c3ccc(Cl)cc3)sc2nc1C(OC)OC 0.11
Clc1cccc(N=C2NN=C(c3ccc4c(c3)OCCO4)CS2)c1 1.95
COc1ccc(C(=O)NNc2cc(C)nc(NNC(=O)c3ccc(OC)cc3)n2)cc1 -0.94
O=S(=O)(c1ccc(F)cc1)N1CCN(C(=S)NC2CCCC2)CC1 -0.0466
COCc1cc(=O)oc2cc(NS(=O)(=O)c3ccc(C)cc3)ccc12 0.0356
NC(=O)N/N=C\c1cccs1 0.148
Cc1nc(C(=O)N2CCCC(C(=O)c3ccc(Cl)cc3)C2)cs1 (stereo not drawn) -0.00258
c1ccc2c(NC3C4CC5CC(C4)CC3C5)nc(N3CCOCC3)nc2c1 (stereo not drawn) -0.0419
O=C(NNC(=O)C1C2CCC(C2)C1C(=O)O)c1ccc(Cl)cc1 (stereo not drawn) -1.3
Cc1cc(C(=O)N/N=C/c2ccc(N3CCOCC3)cc2)c(C)o1 -0.588
COC(=O)C1=C(C)NC(=O)/C1=C/c1ccc(CNS(=O)(=O)c2ccc(C)cc2)o1 -0.17
CC(OC(=O)c1ccccc1N1C(=O)C2C3CCC(C3)C2C1=O)C(=O)c1ccccc1 (stereo not drawn) 0.138
O=C(COc1ccccc1[N+](=O)[O-])N/N=C/c1ccc[nH]1 1.37
Cc1ccc(-c2nc(SCC(=O)Nc3ccccc3OC(F)F)c3c(C)c(C(=O)O)sc3n2)cc1 -0.62
CCOC(=O)N1CCN(c2c(NCCN3CCN(c4ccccc4F)CC3)c(=O)c2=O)CC1 0.85
Cc1nc(=O)c(-c2ccccc2)c(C)n1-c1ccc(Br)cc1 -0.435
CCCNc1ncnc2sc(C)c(C)c12 -0.897
Cc1ccc(-c2csc(NNC(=O)c3ccccc3)n2)cc1 -5.47
Cc1ccc2nc(SCc3nnc(-c4ccccc4[N+](=O)[O-])o3)c(C#N)cc2c1 0.799
O=C(Nc1ccc(Br)cn1)c1ccc([N+](=O)[O-])o1 0.106
CC(=O)c1ccc(S(=O)(=O)Nc2ccc(C(=O)NCC(c3ccccc3)N(C)C)cc2)cc1 (stereo not drawn) 0.133
C#CCNc1ccc(C(=O)OCC)cc1 0.0911
O=C(CSc1nc2ccccc2o1)N/N=C/c1ccccc1C(=O)O 0.867
O=C(CSc1nnc(SCc2ccc(F)cc2)s1)Nc1ccc(C(=O)O)cc1 -2.12
CCn1c(CN2C(=O)CSc3ccccc32)n[nH]c1=S 0.96
CN(CC(O)COc1ccc(S(=O)(=O)N2CCOCC2)cc1Cl)C1CCCCC1 (stereo not drawn) 0.0176
Cn1c(=O)cc(OCC(=O)N2CCN(c3ccccc3F)CC2)c2ccccc21 -0.0376
O=C(CSc1ccc(-c2ccco2)nn1)NCc1ccc2c(c1)OCO2 -0.85
